Tat transport = blocks Tat-dependent protein export in E. coli; AID 488895; inhibition, % at 10 µM; E. coli MC4100 TorA-mCherry Tat export, fluorescence; hit rate 0.036% among 340,000;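 active = mean replicate inhibition at least 50% and at least half of replicates individually reaching 50%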;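 also: exported cargo escapes ClpAP degradation while cytoplasmic cargo is degraded and loses fluorescence; 0% = median of neutral control wells and 100% = median of NaSCN control wells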
p-CIP stab down = lowers stability of the mouse p/CIP coactivator protein. F442A p/CIP-EGFP cells, EGFP fluorescence, 16 h. hit rate 0.01% among 290,000. decrease of EGFP signal, % at 10 µM. AID 1984. Q05BA5;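 active = EGFP signal decrease of at least 30% at 10 µM or well 3 SD below plate mean, unless failing retest; inactive = the rest, including hits failing retest or dose response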
Target sequence (Q05BA5 1-1403): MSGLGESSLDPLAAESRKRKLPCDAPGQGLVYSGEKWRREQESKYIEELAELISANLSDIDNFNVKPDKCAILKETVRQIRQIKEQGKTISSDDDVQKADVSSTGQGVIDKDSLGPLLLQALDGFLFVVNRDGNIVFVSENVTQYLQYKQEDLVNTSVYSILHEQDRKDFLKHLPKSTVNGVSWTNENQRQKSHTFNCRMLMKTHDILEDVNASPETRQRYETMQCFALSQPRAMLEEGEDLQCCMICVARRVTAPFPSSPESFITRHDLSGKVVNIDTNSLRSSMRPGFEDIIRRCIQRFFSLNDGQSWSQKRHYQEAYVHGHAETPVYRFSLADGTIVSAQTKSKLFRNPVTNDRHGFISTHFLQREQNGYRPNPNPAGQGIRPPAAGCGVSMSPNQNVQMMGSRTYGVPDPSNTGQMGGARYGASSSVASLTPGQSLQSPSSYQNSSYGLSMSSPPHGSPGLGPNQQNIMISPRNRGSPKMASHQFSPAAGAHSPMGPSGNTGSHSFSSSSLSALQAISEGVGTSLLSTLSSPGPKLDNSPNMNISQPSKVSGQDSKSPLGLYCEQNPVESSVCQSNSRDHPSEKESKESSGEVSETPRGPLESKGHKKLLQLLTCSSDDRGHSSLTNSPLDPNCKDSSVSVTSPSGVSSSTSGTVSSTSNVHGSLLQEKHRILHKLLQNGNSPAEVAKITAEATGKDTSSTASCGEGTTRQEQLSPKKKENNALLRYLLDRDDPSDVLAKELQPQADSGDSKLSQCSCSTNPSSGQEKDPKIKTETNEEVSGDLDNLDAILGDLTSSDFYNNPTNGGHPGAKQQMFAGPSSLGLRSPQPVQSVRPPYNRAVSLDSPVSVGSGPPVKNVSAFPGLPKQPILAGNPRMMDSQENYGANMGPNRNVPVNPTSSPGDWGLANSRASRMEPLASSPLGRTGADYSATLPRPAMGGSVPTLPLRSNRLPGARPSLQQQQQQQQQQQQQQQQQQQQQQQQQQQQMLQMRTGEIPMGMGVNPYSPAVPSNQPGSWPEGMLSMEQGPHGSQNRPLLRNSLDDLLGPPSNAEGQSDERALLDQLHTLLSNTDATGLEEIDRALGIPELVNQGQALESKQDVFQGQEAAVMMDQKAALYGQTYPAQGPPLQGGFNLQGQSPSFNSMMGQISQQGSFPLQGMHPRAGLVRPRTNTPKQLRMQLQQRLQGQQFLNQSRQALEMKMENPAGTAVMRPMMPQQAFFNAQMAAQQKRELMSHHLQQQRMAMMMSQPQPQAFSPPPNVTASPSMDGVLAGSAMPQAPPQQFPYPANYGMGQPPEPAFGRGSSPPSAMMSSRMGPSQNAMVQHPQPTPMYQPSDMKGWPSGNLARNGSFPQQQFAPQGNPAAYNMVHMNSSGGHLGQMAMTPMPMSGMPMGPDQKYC
E coli growth-1 = reduces bacterial viability in AddAB counter-screen; hit rate 0.27% among 330,000; inhibition, % at 11.9 µM; E. coli V3065 growth, OD600 absorbance, 18 h;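 active = inhibition above the campaign's mean inhibition across all tested compounds plus 3 SD, cut at about 9.9% in these data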;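 also: uninfected addAB+ strain grown without phage in ampicillin broth; 0% = DMSO wells and 100% = ciprofloxacin 0.95 µg/ml wells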
E coli growth-2 = inhibitors of Escherichia coli growth; OD600 absorbance (no concentration beside the values); OD600, 23 h; hits give low values; hit rate 0.21% among 330,000;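 active = OD600 absorbance below the run mean of sample wells minus 3.6 SD, in any replicate, cut at about 0.56 in these data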
phage Ecoli inh = E. coli growth loss with phage present. growth absorbance. inhibition, % at 11.9 µM. hit rate 0.26% among 360,000. AID 651602; in the data active = inhibition above about 11%
AddAB inh = less growth of phage-infected E. coli with AddAB | E. coli expressing H. pylori AddAB, absorbance growth | inhibition, % at 11.9 µM | hit rate 0.29% among 330,000 | AID 435030; in the data active = inhibition above about 12%;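 also: 0% = vehicle wells of infected cells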
RecBCD conf = confirmation: growth loss of phage-infected RecBCD+ E. coli (RecBCD inhibitor screen); shares compounds with phage Ecoli inh; E. coli V66 + T4 2- phage, growth OD; inhibition, % at 11.9 µM; hit rate 45% among 890; AID 651982;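 active = mean inhibition over triplicates exceeding the hit threshold derived in the original primary screen, cut at about 11% in these data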
Ecoli viability = inhibits E. coli viability, flagging RecBCD hits as nonselective; hit rate 29% among 890; shares compounds with phage Ecoli inh; absorbance (OD) growth; inhibition, % at 11.9 µM; in the data active = inhibition above about 20%;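 also: E. coli strain V66 grown with compound alone and no phage infection; 0% = bacteria with DMSO vehicle only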
AddAB phage OD = growth loss of phage-infected AddAB E. coli, RecBCD counter-screen; shares compounds with phage Ecoli inh; E. coli expressing H. pylori AddAB + T4 phage, OD growth; gene 2 mutant T4, recBCD-deleted host; inhibition, % at 11.9 µM; hit rate 45% among 890;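 active = mean inhibition above the solvent-only control wells' mean plus 3 SD, cut at about 22% in these data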;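 also: higher means less bacterial growth from phage killing when AddAB is blocked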
* hit, by the source's call; ! = repeats disagree. An excerpt weighted towards active compounds, which were near 0.51% of everything screened.

`Cc1ccc(C)c(NC(=O)CN(C)C(=O)c2cc([N+](=O)[O-])ccc2N2CCOCC2)c1` gave Tat transport -9, E coli growth-1 1, E coli growth-2 0.67, phage Ecoli inh 4 and AddAB inh -1.
`COc1ccc(C=NNC(=O)CSc2ccccc2)cc1OC` gave E coli growth-2 0.71.
`Cc1ccc(NC(=O)CSc2ccc(-c3ccccn3)nn2)cc1` gave Tat transport 7, p-CIP stab down 2, E coli growth-1 4, E coli growth-2 0.66, phage Ecoli inh 10 and AddAB inh 9.
For CC(C)C(=O)Nc1nnc(-c2ccco2)s1 the results were p-CIP stab down 0, E coli growth-1 -1, E coli growth-2 0.69, phage Ecoli inh 0 and AddAB inh 2.
For NS(=O)(=O)c1ccc(CNC(=O)c2ccc3c(=O)n4c(nc3c2)CCC4)cc1 the results were Tat transport -7, E coli growth-1 3, E coli growth-2 0.67, phage Ecoli inh 3 and AddAB inh 0.
Screening O=C(Nc1cc(Cl)ccc1O)c1snnc1-c1ccccc1 returned Tat transport 13, p-CIP stab down 0, E coli growth-1 9.8*, E coli growth-2 0.61, phage Ecoli inh 14*, AddAB inh 11, RecBCD conf 5, Ecoli viability 8 and AddAB phage OD 4.
For CCOc1ccc(OCCCC(=O)ON=C(N)c2ccccc2Cl)cc1 the results were Tat transport 3, E coli growth-1 -3, E coli growth-2 0.64, phage Ecoli inh 11*, AddAB inh 1, RecBCD conf 0, Ecoli viability 0 and AddAB phage OD 4.
Screening C/C(Cc1ccccc1)=N\NC(=O)c1ccccn1 returned Tat transport -5, p-CIP stab down -1 and phage Ecoli inh 3.
Screening Cc1cccc(/C=C/C(=O)c2cc(Br)ccc(=O)c2O)c1 returned Tat transport -1, p-CIP stab down -11, E coli growth-1 6, E coli growth-2 0.67, phage Ecoli inh 17*, AddAB inh 8, RecBCD conf 6, Ecoli viability 7 and AddAB phage OD 5.
`CC(=O)Nc1ccc(S(=O)(=O)NCc2ccc(C)n2C)cc1` gave Tat transport -2, p-CIP stab down -1, E coli growth-1 -1, E coli growth-2 0.66, phage Ecoli inh 1 and AddAB inh 0.
O=S(=O)(Nc1cc(Sc2ncn[nH]2)c(O)c2ccccc12)c1ccccc1 was read as Tat transport -5, p-CIP stab down 33, E coli growth-2 0.61, phage Ecoli inh 11*, RecBCD conf 2, Ecoli viability 1 and AddAB phage OD 0.
For O=C(NNC(=O)c1cc(-c2cccnc2)nc2ccccc12)Nc1ccc(Cl)cc1 the results were Tat transport -2, p-CIP stab down 14, E coli growth-1 6, E coli growth-2 0.52*, phage Ecoli inh 13*, AddAB inh 8, RecBCD conf 9, Ecoli viability 9 and AddAB phage OD 2.
Screening CC1(C)CC(=O)C(C(=S)Nc2ccccc2)=C(NC2CC(C)(C)NC(C)(C)C2)C1 returned Tat transport -4, p-CIP stab down 11, E coli growth-1 -1, E coli growth-2 0.74, phage Ecoli inh 4 and AddAB inh 4.
For O=C(N/N=C/c1c(O)n(Cc2ccccc2)c(=O)c2ccccc12)c1cccnc1 the results were Tat transport -1, p-CIP stab down 11, E coli growth-1 11*, E coli growth-2 0.71, phage Ecoli inh 15*, AddAB inh 6, RecBCD conf 9, Ecoli viability 11 and AddAB phage OD 20.
For CCc1ccc(NC(=S)Nc2ccc(S(=O)(=O)Nc3ncccn3)cc2)cc1 the results were Tat transport 19, p-CIP stab down -18, E coli growth-1 1, E coli growth-2 0.68, phage Ecoli inh 12*, AddAB inh 3, RecBCD conf 1, Ecoli viability -1 and AddAB phage OD 6.
CC1(C)C(=O)C2(CCCCC2)C(=O)OC1C(=O)c1ccccc1 (stereo unspecified) was read as Tat transport 7, p-CIP stab down 0, E coli growth-1 -1, E coli growth-2 0.72, phage Ecoli inh 2 and AddAB inh 3.
`CCN(CC)c1ccc2cc(-c3nc4ccccc4n3C)c(=O)oc2c1` gave Tat transport 12, p-CIP stab down -115, E coli growth-1 0, E coli growth-2 0.67, phage Ecoli inh 99*, AddAB inh 0, RecBCD conf 80*, Ecoli viability 71* and AddAB phage OD 93*.
Screening OCc1ccc(O)c2ncccc12 returned Tat transport -6, p-CIP stab down -2, E coli growth-1 4, E coli growth-2 0.78, phage Ecoli inh 5 and AddAB inh -1.
`CC(Cc1ccccc1)=NNC(=O)CNC(=O)c1ccc2c(c1)OCCO2` gave E coli growth-2 0.71.
For CCNC(=S)Nc1ccc(Cl)c(C(F)(F)F)c1 the results were Tat transport 6, p-CIP stab down 2, E coli growth-1 7, E coli growth-2 0.6, phage Ecoli inh 12*, AddAB inh 7, RecBCD conf 4, Ecoli viability 4 and AddAB phage OD 12.
Cc1ccc(-c2nc(C(Cl)Cl)c3ccccc3n2)cc1 was read as Tat transport -4, p-CIP stab down 1, E coli growth-1 -2, E coli growth-2 0.73, phage Ecoli inh 1 and AddAB inh 0.
`CN(C)c1nc(N)nc(-c2cccnc2)n1` gave Tat transport 0, p-CIP stab down -13, E coli growth-1 0, E coli growth-2 0.76, phage Ecoli inh 1 and AddAB inh 4.
`Cc1cc2ccccn2c1C(=O)c1cccc([N+](=O)[O-])c1` gave Tat transport -4, p-CIP stab down -10, E coli growth-1 1, E coli growth-2 0.74, phage Ecoli inh 2 and AddAB inh 1.
O=C(Nc1ccccc1-c1nnn(CC(=O)N2CCOCC2)n1)c1ccc(F)cc1 was read as Tat transport -3, p-CIP stab down -9, E coli growth-1 -1, E coli growth-2 0.67, phage Ecoli inh 11*, AddAB inh 2, RecBCD conf -4, Ecoli viability -5 and AddAB phage OD 0.
For Cc1ccc(C(O)(C(=O)NNc2ccc3ccccc3n2)c2ccc(C)cc2)cc1 the results were Tat transport -2, p-CIP stab down 3, E coli growth-1 11*!, E coli growth-2 0.69, phage Ecoli inh 13*!, AddAB inh 10, RecBCD conf 4, Ecoli viability 8 and AddAB phage OD 4.

Screening data: PubChem, several laboratories
